Tau fibril FP – qHTS for Inhibitors of Tau Fibril Formation, Fluorescence Polarization | Microtubule-associated protein tau (Homo sapiens), P10636 | K18 P301L tau heparin fibrillization, Alexa594 FP, 6 h | Potency, µM (series often up to 57.7 µM), without a hit: top-dose activity, negative = inhibition, most hits filed as inhibitors | 280,000 compounds, 0.39% hits | AID 1468, 2008; further: potency means the concentration at half of the fitted maximal effect; nearly all actives have a fitted effect of over 55% in size
Target sequence (P10636 561-689 P618L limits assumed): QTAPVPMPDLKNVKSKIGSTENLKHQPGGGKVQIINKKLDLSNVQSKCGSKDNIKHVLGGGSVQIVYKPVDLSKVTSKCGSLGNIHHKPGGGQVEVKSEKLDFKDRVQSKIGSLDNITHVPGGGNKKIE
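Compound effects on tau fibrillization are measured by Alexa 594 fluorescence polarization (ex 555, em 632 nm). K18 P301L tau is used at 15 uM with 0.24 uM labeled tracer, and 20 uM heparin induces aggregation over 6 hr at 37 C.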
Tau fluor counter – Counterscreen qHTS for Inhibitors of Tau Fibril Formation, Fluorescence Polarization. tau K18 P301L Alexa594 fluorescence, heparin fibrillization. Potency, µM (doses to about 57.7 µM), without a hit: top-dose activity change, negative = decrease. 280,000 compounds, 0.93% hits. AID 1463, 2008; further: potency means the concentration at half of the fitted maximal effect; nearly all actives have a fitted effect of over 55% in size
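Human tau K18 P301L (15 uM unlabeled, 0.24 uM Alexa 594-labeled) in 100 mM sodium acetate pH 7 with 20 uM heparin, 6 hr at 37 C. ThT 30 uM added, 1 hr ambient; Alexa 594 FP and total fluorescence read at 555/632 nm.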
Sfp inh – qHTS Assay for Inhibitors of Bacillus subtilis Sfp phosphopantetheinyl transferase (PPTase). 310,000 compounds, 3.5% hits. Biochemical Sfp PPTase activity, qHTS. AID 1490, 2009. 4'-phosphopantetheinyl transferase ffp (Bacillus subtilis), Q9F4F7. Potency, µM, inactives show largest response in the series, negative = inhibition, actives largely listed as inhibitors;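 further: the enzyme is Sfp with the accession as filed and its product quenches rhodamine fluorescence; potency means the concentration at half of the fitted maximal effect; 0% = enzyme reaction without inhibitor and -100% = no enzyme wells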
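Sfp 15 nM + cpd, 15 min RT; start w/ rhodamine-CoA 5 uM, BHQ-2-YbbR 12.5 uM (final); 50 mM Hepes pH 7.6, 10 mM MgCl2, 0.01% NP-40, 0.01% BSA; read 525/598 nm at 0 and 30 min.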
FBPA coupling cs – qHTS Assay for Inhibitors of Fructose-1,6-bisphosphate Aldolase from Giardia Lamblia: Coupling assay counterscreen; activity change, negative = inhibition, % at 58.2 µM, hits read low; 290,000 compounds, 0.67% hits; coupling enzyme system counterscreen, AmpLite Red fluorescence; in the data active means activity change below about -30%
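Activity here indicates interference with the coupling reaction, not aldolase inhibition. Compounds at 57.5 uM final met coupling enzymes for 10 min at RT; substrate and AmpLite Red detection followed, with a 525/598 nm fluorescence read after 20 min.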
Tau fibril ThT – qHTS for Inhibitors of Tau Fibril Formation, Thioflavin T Binding; 270,000 compounds, 2.1% hits; recombinant tau K18 P301L, heparin-induced fibrillization, ThT fluorescence; Potency, µM (highest dose often 57.4 µM), without a hit: at the top dose activity, negative = inhibition, usual class: inhibitors; AID 1460, 2008; Microtubule-associated protein tau (Homo sapiens), P10636; further: potency means the concentration at half of the fitted maximal effect; nearly all actives have a fitted effect of over 55% in size
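ThT emission at 510 nm, taken 1 hr after adding 30 uM dye, quantifies aggregates formed when 20 uM heparin acts on human tau K18 P301L for 6 hr at 37 C.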
* = called active by the depositor; [ ] = another dose, or the depositor's remark. Compounds with a hit are over-represented: about 5.2% of the library has one in this group of screens. Unless noted, the call rests on the fitted dose curve; in most records, active means well fitted curve in the direction sought with a large enough effect; inconclusive means small, poorly fitted or top-dose-only effect, or another doubt; inactive means no such curve, though single readings can be large; an effect the other way counts as inactive or inconclusive. Unless noted, on the % scale 0 is the no-effect control and ±100 the full control effect.

`CCc1ccc(NC(=O)CN(Cc2ccccc2)S(=O)(=O)c2ccc3nc(C)sc3c2)cc1` gave Tau fibril FP -3%, Tau fluor counter -18% and Tau fibril ThT 2%.
`Cc1ccc(NC(=O)c2sc3nc4c(cc3c2N)CN(Cc2ccccc2)CC4)cc1` gave Tau fibril FP 6%, Tau fluor counter -16% and Tau fibril ThT inconclusive.
For O=C(Nc1nc2c(s1)CCCC2)c1ccc2ncsc2c1 the results were Tau fibril FP 9%, Tau fluor counter 0%, Sfp inh 25µM*, FBPA coupling cs -4 and Tau fibril ThT 4%.
`Cc1ccc(Cn2c(C)c3cnn(CC(=O)N4CCN(c5ccc(F)cc5)CC4)c(=O)c3c2C)cc1` gave Tau fibril FP 0%, Tau fluor counter -15% and Tau fibril ThT inconclusive.
Screening COc1ccc(OCc2nnc3n2N=C(c2ccc(OC)cc2)CS3)cc1 returned Tau fibril FP 10%, Tau fluor counter -9%, Sfp inh 11%, FBPA coupling cs 2 and Tau fibril ThT -8%.
Screening C[C@@H]1C(c2cccc(Cl)c2)=NN(c2ccccc2)[C@H]1C(=O)N1CCOC1=O returned Tau fibril FP 13%[81.3 µM], Tau fluor counter inconclusive, Sfp inh 9%, FBPA coupling cs -1 and Tau fibril ThT -8%[81.4 µM].
Cc1ccccc1Cn1c(CN2CCC(C(=O)NCCN(C)C)CC2)cc2ccccc21 was read as Tau fibril FP 1%, Tau fluor counter -10% and Tau fibril ThT -10%.
CCC(=O)C1=C(c2cccc([N+](=O)[O-])c2)N(C(=O)CC)n2c(nnc2-c2ccccc2)S1 was read as Tau fibril FP -2%, Tau fluor counter inconclusive and Tau fibril ThT inconclusive.
Screening Oc1ccc(/C=N/N2CCN(C3c4ccccc4-c4ccccc43)CC2)c(O)c1 returned Tau fibril FP inconclusive, Tau fluor counter 13µM*[quencher], Sfp inh 24%, FBPA coupling cs 16 and Tau fibril ThT -18%.
For COc1cc(/C=C2/C(=O)NN(c3cccc(C)c3)C2=O)ccc1OC(=O)c1ccco1 the results were Tau fibril FP inconclusive, Tau fluor counter inconclusive, Sfp inh 45µM*, FBPA coupling cs 14 and Tau fibril ThT inconclusive.
C/C(=C\c1ccco1)C1C(C#N)=C(N)Oc2n[nH]c(-c3ccccc3)c21 (stereo unspecified) was read as Tau fibril FP -11%, Tau fluor counter inconclusive, Sfp inh 79µM*, FBPA coupling cs 1 and Tau fibril ThT inconclusive.
`CC(C)c1ccccc1NC(=O)CN(c1ccccc1)S(=O)(=O)N(C)C` gave Tau fibril FP 2%, Tau fluor counter -9% and Tau fibril ThT -1%.
Screening COc1cc(-c2nc3ccc(C)cn3c2Nc2ccc3c(c2)OCCO3)ccc1O returned Tau fibril FP 10%, Tau fluor counter 16µM*[quencher], Sfp inh -17%, FBPA coupling cs 2 and Tau fibril ThT inconclusive.
Screening O=[N+]([O-])c1cccc(-c2nc(-c3cccs3)c(-c3cccs3)[nH]2)c1 returned Tau fibril FP 6%, Tau fluor counter 11µM*[quencher], Sfp inh 27%, FBPA coupling cs 1 and Tau fibril ThT inconclusive.
Screening CCCc1cc(=O)[nH]c(SCC(=O)CSc2nc(CCC)cc(=O)[nH]2)n1 returned Tau fibril FP inconclusive, Tau fluor counter -26%, Sfp inh 56µM*, FBPA coupling cs 1 and Tau fibril ThT 16µM*.
`CCOC(=O)N1CCN(CCC(=O)c2ccc(Cl)cc2)CC1` gave Tau fibril FP inconclusive, Tau fluor counter 11%, Sfp inh 50µM*, FBPA coupling cs 8 and Tau fibril ThT 7%.
NS(=O)(=O)c1ccc(-c2ccc(/C=C3\NC(=S)NC3=O)o2)cc1 was read as Sfp inh 5.6µM* and FBPA coupling cs -18.
For COc1ccccc1Nc1ncc(-c2cccs2)s1 the results were Tau fibril FP -8%, Tau fluor counter 16µM*[quencher], Sfp inh -27%, FBPA coupling cs 1 and Tau fibril ThT 14µM*.
`O=C(O)c1ccc(NC2=C(Cl)C(=O)c3ccccc3C2=O)cc1` gave Tau fibril FP 3.5µM*, Tau fluor counter 1.8µM*[quencher], Sfp inh 22µM*, FBPA coupling cs 19 and Tau fibril ThT 1.4µM*.
For O=c1oc2cc(O)ccc2s1 the results were Tau fibril FP inconclusive, Tau fluor counter -26%, Sfp inh -27%, FBPA coupling cs 1 and Tau fibril ThT inconclusive.
For CCCC[C@@H]1CCCO[C@@](C(=O)NCC2CC2)(C(F)(F)F)C1 the results were Sfp inh 9% and FBPA coupling cs 4.
`Cc1ccc(-c2csc(NC(=S)NC(=O)c3ccco3)n2)cc1` gave Tau fibril FP -13%, Tau fluor counter -4%, Sfp inh 1%, FBPA coupling cs 1 and Tau fibril ThT -2%.
For CC(=O)Nc1sc(N/N=C/c2ccc(N(C)C)cc2)nc1-c1ccc(C)cc1 the results were Tau fibril FP -6%, Tau fluor counter 32µM*[quencher], Sfp inh 13%, FBPA coupling cs -4 and Tau fibril ThT 16µM*.
For Cc1ccc2c(c1)N(C(=O)N1CCC(C(=O)NCc3cccs3)CC1)CC(C)O2 (stereo unspecified) the results were Tau fibril FP -6%, Tau fluor counter 3% and Tau fibril ThT -2%.
Screening COc1ccc(-n2c(N)c(C(=O)NCc3ccco3)sc2=S)cc1 returned Tau fibril FP -17%, Tau fluor counter -15%, Sfp inh 4%, FBPA coupling cs -11 and Tau fibril ThT -9%.
For Cc1sc2ccccc2[n+]1CC(=O)O the results were Tau fibril FP 32µM*, Tau fluor counter -16%, Sfp inh 2µM*, FBPA coupling cs 5 and Tau fibril ThT 28µM*.
For Cc1ccc(OCCOCCN2CCCCC2)c([N+](=O)[O-])c1 the results were Tau fibril FP 4%, Tau fluor counter -5%, Sfp inh 56µM*, FBPA coupling cs -5 and Tau fibril ThT -13%.
Screening COc1ccc(NC(=O)Cn2c(=O)n(-c3ccc(OC)c(OC)c3)c(=O)c3ccccc32)cc1 returned Tau fibril FP -6%, Tau fluor counter -4% and Tau fibril ThT -7%.
CCN(C(=O)CSc1nc2ccccc2n1CC(=O)NCc1ccc(OC)cc1)c1ccccc1 was read as Tau fibril FP -3%, Tau fluor counter -9% and Tau fibril ThT -13%.
Screening CC(=C/c1ccco1)/C=N/N1CCN(c2ccccc2)CC1 returned Tau fibril FP 1%, Tau fluor counter -29%, Sfp inh 17% and Tau fibril ThT 14µM*.

High-throughput results (PubChem)
